Dicer inh: inhibitors of human Dicer processing of pre-microRNA. AID 1347074. 47,000 compounds, 6% hits. z-score at 25 µM. Q9UPY3. cat-ELCCA pre-miR-21 Dicer processing, chemiluminescence; hits give high values; in the data active = z-score above about 3, passing the limit was not always enough;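 also: plate controls were vehicle for no effect and no enzyme for full effect; higher signal means more uncleaved substrate so more Dicer inhibition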
* hit, by the source's call. The entries come from a sample that favours hits as a whole.

SMILES	Dicer inh
C=CCN1CCc2c(cc(O)c(O)c2Br)[C@@H](c2ccccc2)C1	-3.74
O=C(Nc1nc2c(s1)Cc1ccccc1-2)c1ccc(F)c(Cl)c1	1.21
Cc1ccc(-c2nc3cc(Cl)ccc3o2)cc1NC(=O)c1ccc([N+](=O)[O-])o1	0.65
CCOC(=O)c1cnn(-c2ncnc3sc4c(c23)CCCC4)c1N	-1.3
COc1ccc(OC)c(S(=O)(=O)N(C(=O)C(C)C)c2ccc3oc(=O)sc3c2)c1	-0.44
CCOc1cc(C(Nc2cc(C)ccn2)c2ccc3cccnc3c2O)ccc1O (centres undefined)	14*
CC(=O)c1c(-c2cccs2)nn(-c2ccc([N+](=O)[O-])cc2)c1C	-0.65
CCOCCOC(=O)C1=C(C)NC2=C(C(=O)CC(c3cccs3)C2)C1c1cccc(O)c1 (centres undefined)	3.39*
CSc1nc(-c2ccco2)nn1C(=O)c1ccccc1	3.42*
O=S(=O)(Nc1nc2ccccc2nc1NCc1ccccc1)c1ccc(Cl)cc1	6.04*
CN1CCN(CCCN2c3ccccc3Sc3ccc(S(=O)(=O)N(C)C)cc32)CC1	5.97*
CC(C)(CC(=O)O)CC(=O)Nc1ccccc1N1CCCCC1	0.66
O=C1c2ccccc2S(=O)(=O)N1CCCCCN1C(=O)c2ccccc2S1(=O)=O	0.09
O=C(Nc1cc(F)c(Cl)cc1NC(=O)c1ccccc1Cl)c1ccccc1Cl	-0.95
Cc1nc(COc2ccccc2Cl)sc1-c1ccnc(SCC(=O)c2cccc([N+](=O)[O-])c2)n1	0.36
Cc1nc2ccccc2n1C1CC(=O)N(c2ccc(F)cc2)C1=O (centres undefined)	0.57
CCOC(=O)NC(=O)c1cn(Cc2cccs2)c(=O)[nH]c1=O	-2.1
Cn1c(=O)c2c(nc(OCc3ccccc3Cl)n2Cc2ccc(Cl)cc2)n(C)c1=O	-0.14
COc1ccc(Br)cc1S(=O)(=O)N1CCN(Cc2ccc3c(c2)OCO3)CC1	0.69
NC(=S)c1ccc(-n2cncn2)nc1	-0.5
CS(=O)(=O)NCCc1ccc(S(N)(=O)=O)cc1	6.86*
CNNC(=S)Nc1ccc(OC)cc1	1.47
CCCCSC1=C(C#N)C(=O)NC(c2ccc(O)c(OC)c2)S1 (centres undefined)	3.11*
Cc1ccc2occ(C3Nc4ccccc4NC4=C3C(=O)CC(c3ccccc3Cl)C4)c(=O)c2c1 (centres undefined)	2.26
Cc1c(-c2ccnc(SCc3ccccc3Cl)n2)sc2ccc(Cl)cc12	1.41
SMILES	Dicer inh
Nc1nc2c(nc(N3CCCCCC3)n2[C@H]2O[C@@H](CO)[C@H](O)[C@@H]2O)c(=O)[nH]1	-0.5
COCCNC(=O)c1cc2sc3ccccc3c2s1	3.85*
O=C(Nc1ccc2ccccc2n1)c1ccc2c(c1)OCC2	-0.55
CCc1ccc(S(=O)(=O)N2CCN(S(=O)(=O)c3ccc(CC)cc3)C(C)C2)cc1 (centres undefined)	-0.71
O=[N+]([O-])c1cc(Cl)c(N2CCOCC2)cc1N1CCOCC1	-0.3
CCOC(=O)C1=C(C)Nc2nc3ccccc3n2C1c1ccc(O)cc1 (centres undefined)	-0.38
CCCCCCc1c(O)c2cccc3c4c(n(c1=O)c23)CCCC4	-0.52
CCOC(=O)c1nc(COc2ccccc2Cl)[nH]c(=O)c1C	-0.6
CSc1ccc(C2Nc3c(C)cccc3-c3cc(C)nn32)cc1 (centres undefined)	3.93*
CCn1c(SC)nc2c(c1=O)C1(CCCC1)Cc1ccccc1-2	0.48
O=C1OCCC1Sc1nnc(-c2ccc(Cl)cc2)o1 (centres undefined)	-2.13
N#CCC(=O)NNC(=S)NC1CC2C=CC1C2 (centres undefined)	-3.69
CCOc1ccc(C2C(C(=O)OCCOC)=C(C)NC3=C2C(=O)CC(C)(C)C3)cc1 (centres undefined)	0.7
Cn1c(=O)n(CC(=O)O)c(=O)c2c1nc1n2CCCN1c1ccc(Oc2ccccc2)cc1	-2.14
COc1ccc(OC)c(S(=O)(=O)N2CCc3cc(OC)c(OC)cc3C2C)c1 (centres undefined)	0.09
Oc1cc2c(cc1C(c1ccc(C(F)(F)F)cc1)N1CCCCC1)OCO2 (centres undefined)	3.77*
Cc1ccc(OCC(O)Cn2cnc3cc(C)c(C)cc32)cc1 (centres undefined)	0.56
Cc1ccc2oc3c(c(=O)c2c1)C(c1ccc(O)cc1)N(CCCN1CCOCC1)C3=O (centres undefined)	1.26
C=CCN1C(=O)C2(/C(=C(/O)c3ccc(C)c(F)c3)C(=O)C(=O)N2CCN(C)C)c2ccccc21 (centres undefined)	0.78
CSc1nc2cc(C)nn2c(-c2ccc(C(C)(C)C)cc2)c1C#N	2.61
CC1=CCC2C(=O)N(c3ccc(C(=O)O)cc3)C(=O)C2C1 (centres undefined)	-0.37
O=C1CC(c2cccc(O)c2)Nc2ccc3ccccc3c21 (centres undefined)	1.05
CCCCN1C(=O)C2(/C(=C(/O)c3ccc(F)cc3)C(=O)C(=O)N2CCCN(C)C)c2ccccc21 (centres undefined)	1.17
Cc1ccc(N2C(=O)SC(Nc3ccc(C(=O)O)cc3)C2=O)cc1 (centres undefined)	5.36*
Cn1c2c(c(=O)[nH]c1=O)C(c1ccccc1)C1=C(N2)c2ccccc2C1=O (centres undefined)	3.03*
SMILES	Dicer inh
CC(=O)Oc1ccc2c(c1)oc(=O)c1ccccc12	0.98
Cn1c(-c2cccc(Br)c2)cnc1NCc1ccccc1	3.84*
Cc1c(S(=O)(=O)c2ccc(Cl)cc2)csc1C(=O)Nc1ccc(N2CCOCC2)c(Cl)c1	-1.89
O=C(CSc1ncn[nH]1)Nc1ccc(F)cc1	-0.99
COc1ccc(Cl)cc1N1C(=O)C2C(c3ccccc3)OC3(C(=O)c4ccccc4C3=O)C2C1=O (centres undefined)	4.06*
COc1ccccc1CNc1ncc(-c2cccc(Br)c2)n1C	-0.18
COc1ccc(C2Nc3c(C)cccc3-c3cc(C)nn32)cc1OC (centres undefined)	-0.04
Cc1cc(NC(=O)CSc2n[nH]c(=O)n2-c2ccccc2)n(-c2ccccc2)n1	1.37
COC(=O)c1ccc(N2C(=O)C3C4C=CC(CC4)C3C2=O)cc1 (centres undefined)	-0.19
Cc1ccc(-c2csc(N=C(N)N)n2)c(C)c1	0.5
O=C(CN1CCOCC1)NN1CC(=O)N(c2ccccc2)CC1=O	2.2
CCOC(=O)c1c(NC(=O)Cn2nc(C(F)(F)F)c3c2CCCC3)sc(C)c1C	-3.76
CSc1c(NC(=O)/C=C\C(=O)O)cccc1C(F)(F)F	-0.03
CCOC(=O)C1=C(C)Nc2nc3ccccc3n2C1c1ccccc1C (centres undefined)	0.04
CC1(C(=O)O)C2C=CC3(CN(Cc4ccccc4)C(=O)C31)O2 (centres undefined)	2.62
O=C(CC1SC(=Nc2ccccc2)NC1=O)NCc1ccccc1 (centres undefined)	-0.3
Cn1c(=O)c2c(O)c(C=Nc3c(Cl)cccc3Cl)c(=O)n(C)c2n(C)c1=O	-2.78
C#CCN1C(=O)C(O)(CC(=O)c2ccccc2OC)c2ccccc21 (centres undefined)	2.89
COc1ccc(Cc2nc(-c3ccc(C)cc3)no2)cc1	2.6
CSc1nnc(-c2ccc(C(C)(C)C)cc2)o1	1.48
C=CCN1C(=O)C2(/C(=C(/O)c3ccccc3)C(=O)C(=O)N2CCCN(C)C)c2ccccc21 (centres undefined)	4.02*
CC(C)(C)c1cc(C(=O)Oc2cccnc2)cc(C(=O)Oc2cccnc2)c1	-0.2
COc1ccccc1CN1CCN(Cc2ccc3c(c2)OCO3)CC1	4.21*
Cc1ccc(Cn2nc(C)c(NC(=O)c3nc4nc(C)cc(C(F)F)n4n3)c2C)cc1	-0.06
O=C(CC1NCCCNC1=O)Nc1cc(Cl)ccc1Cl (centres undefined)	-0.79

Bioassay records (PubChem)
